Source: PubChem BioAssay (NCATS)
Inconclusive results are not listed. A number with no mark means an inactive call. Active and inactive are the calls of the source. The call rests on the fitted dose curve; in most records, active means well fitted inhibition curve with a large enough effect; inconclusive means small, poorly fitted or top-dose-only effect; inactive means flat fitted curve, though single readings scatter.

biological target: Calcium and integrin-binding protein 1 (Homo sapiens) (UniProt Q99828); test: Primary qHTS for Identification of Calcium Integrin Binding Protein 1 (CIB1) Competitor (AID 1508620); details: CIB1-GST / FITC-alphaIIb peptide fluorescence polarization; series mostly up to 114 µM; activity change, negative = inhibition: at the top concentration; further: top concentration of the series differs between compounds
Summary of the method: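 Fluorescence polarization competition: GST-tagged CIB1 (1 uM final) preincubated with compound 15 min at room temperature, then FITC-labelled alphaIIb peptide (100 nM final) added. After 15 min at room temperature, polarization read at Ex 480/Em 540.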
On the % scale 0 is the no-effect control and ±100 the full control effect.

Calcium and integrin-binding protein 1 (Homo sapiens), sequence (Q99828 whole entry, looked up): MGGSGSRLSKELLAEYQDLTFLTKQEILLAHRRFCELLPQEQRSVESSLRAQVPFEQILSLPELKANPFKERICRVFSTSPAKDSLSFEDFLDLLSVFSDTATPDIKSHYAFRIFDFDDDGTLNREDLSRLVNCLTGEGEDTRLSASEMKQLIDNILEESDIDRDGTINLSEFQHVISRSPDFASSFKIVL

| Compound | activity change, negative = inhibition | Potency |
| --- | --- | --- |
| CCOC(=O)CCc1cc(F)c(S(=O)(=O)N2CCN(S(=O)(=O)c3ccc4c(c3)OCCO4)CC2)cc1F | 5.87% |  |
| CC(=O)Nc1sc2c(c1-c1cccnc1)CCNC2 | 7.05% |  |
| CC(C)(C)OC(=O)N1CCN(c2ccc(NCc3cnc(-c4ccc(C#N)cc4)s3)cc2)CC1 | 5.77% |  |
| O=C(Nc1cncc(NC(=O)c2cccs2)c1)c1cccs1 | 1.62% |  |
| Cc1ccc(CNc2ncnc3ccc(-c4sc(C)nc4C)cc23)o1 | -14.2% |  |
| Cc1cccc(-n2cnc3cc(C(=O)N4CCCC(C(C)C)C4)ccc32)c1 (centres undefined) | -3.3% |  |
| O=C(COC(=O)CNC(=O)c1ccccc1)Nc1cc(C(F)(F)F)ccc1Cl | -4.1% |  |
| O=C(OCC#CCSc1nnc(-c2cccc3ccccc23)s1)c1cccs1 | -10.7% |  |
| Cc1cccc(CNc2ccnc(-c3ccc(C(F)(F)F)cc3)n2)c1 | 2.56% |  |
| COc1ccc(-c2ccc3ncnc(NCc4cccs4)c3c2)cc1 | -0.374% |  |
| O=C(O)c1ccc(O)c2ncc(NC3CCNCC3)cc12 | -4.19% |  |
| O=S(=O)(Nc1ccc2ccccc2c1)c1ccc(NCc2ccc(Br)cc2O)cc1 | 5.66% |  |
| Cc1ccc(C)c(SC2CS(=O)(=O)c3ccccc32)c1 (centres undefined) | 1.28% |  |
| NCCCNc1ncnc2ccc(-c3ccc4c(c3)OCO4)cc12 | 5.05% |  |
| CC(=O)Nc1sc2c(c1-c1cccc(F)c1)CCNC2 | 8.66% |  |
| COc1cc2nc(N3CCN(C)CC3)nc(NCCN(C)C)c2cc1OC | 2.98% |  |
| O=C(O)c1ccc(S(=O)(=O)N[C@H](Cc2ccc(C(F)(F)F)cc2)C(=O)O)cc1 | -4.4% |  |
| CCCCC(O)C(=O)Nc1cc(C(F)(F)F)ccc1Cl (centres undefined) | -1.69% |  |
| O=C1CCCC2=C1C(c1[nH]ncc1Cl)NC(=NCc1nccs1)N2 (centres undefined) | -10.7% |  |
| Cc1ccc(C[C@@H](NS(=O)(=O)c2ccc(C(=O)O)cc2)C(=O)O)cc1 | 1.18% |  |

| Compound | activity change, negative = inhibition | Potency |
| --- | --- | --- |
| Cc1cc(C)nc(NC(=S)N2CCN(c3ncccn3)CC2)c1 | -0.681% |  |
| O=C1NS(=O)(=O)c2cscc21 | 3.07% |  |
| CC(C)c1ccccc1-c1nc(NCc2ccc(-c3cccnc3)cc2)c2cccn2n1 | -4.05% |  |
| O=C(/C=C/c1ccccc1)Nc1cccc(S(=O)(=O)Nc2ccccc2F)c1 |  | inactive |
| Cc1cnc(-c2ccccc2C(C)C)nc1N(C)Cc1ccc(-c2cccnc2)cc1 | -0.685% |  |
| COc1cc(-c2nc(Nc3ccc(F)c(F)c3)c3ccccc3n2)cc(OC)n1 | 3.21% |  |
| CC(=O)Nc1sc2c(c1-c1nccs1)CCNC2 | 7.87% |  |
| O=C1CCCC2=C1C1(CCCC1)N=C(Nc1nc3cc(-c4ccccc4)ccc3o1)N2 | -15.8% |  |
| O=[S+]([O-])(c1c(F)cccc1F)N1CCN([S+](=O)([O-])c2c(F)c(F)c(F)c(F)c2F)CC1 | 10.4% |  |
| COc1ccc(-c2ccc(=O)n(CC(=O)NCCc3ccccc3)n2)cc1OC | -4.2% |  |
| O=C(c1cccs1)c1nonc1C(=O)c1cccs1 | -1.44% |  |
| Cn1cc(C[C@H](C(=O)O)N2C(=O)c3ccc(C(=O)O)cc3C2=O)c2ccccc21 | -3.89% |  |
| Cn1nnnc1Sc1ncnc2scc(-c3cccc(Cl)c3)c12 | 3.82% |  |
| COc1cc(-c2no[n+]([O-])c2C#N)cc(OC)c1OC | 1.22% |  |
| CCN(CC)c1ccc(NC(=O)CN(C)Cc2c(O)ccc3ccccc23)cc1 | -1.54% |  |
| O=C1c2ccccc2C(=O)N1Cc1ccccc1 | -1.94% |  |
| O=C(OCC#CCSc1nnc(-c2cccc3ccccc23)o1)c1cc2ccccc2o1 | -3.02% |  |
| FC(F)(F)c1ccccc1-c1nc(NCc2ccc(-c3cccnc3)cc2)c2ccccc2n1 | 2.75% |  |
| COc1cccc(-c2ccc3ncnc(NCc4ccc5c(c4)OCO5)c3c2)c1 | 3.55% |  |
